# Columns and labels:
# Test in all cases: yeast three-hybrid, YBZ-1, SC-Leu-His + 0.5 mM 3-AT, 4 days
# Conditions in all cases: tags: N-Gal4 AD-HA kept; label: inside an RPR1-promoter hybrid RNA with tandem MS2 sites; ssRNA
# [1] = molecular target: PUM1 PUF domain R7-ENR (Homo sapiens, UniProt Q14671 828-1176, S1079E;E1083R)
# Procedure, shortened: (§1)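 Pumilio-1 PUF domain libraries, randomized at the three base-contacting residues of each repeat, were co-expressed with matching RNA elements from a centromeric plasmid in strain YBZ-1, which carries a LexA–MS2 coat fusion and a HIS3 reporter. Transformants grew for four days on SC-Leu (input) or on SC-Leu-His + 0.5 mM 3-AT (selection), and the repeat regions were PCR-amplified and Illumina-sequenced. The interaction score is the log change in variant frequency from input to selection. That logarithm is base 2, with a pseudocount of 1 where a variant was absent.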
# [2] = molecular target: PUM1 PUF domain R5-MYC (Homo sapiens, UniProt Q14671 828-1176, C1007M;R1008Y;Q1011C)
# Procedure, shortened: as §1
# [3] = molecular target: PUM1 PUF domain R5-KYC (Homo sapiens, UniProt Q14671 828-1176, C1007K;R1008Y;Q1011C)
# Procedure, shortened: as §1
# [4] = molecular target: PUM1 PUF domain R5-FRW (Homo sapiens, UniProt Q14671 828-1176, C1007F;Q1011W)
# Procedure, shortened: as §1
# [5] = molecular target: PUM1 PUF domain R5-FHK (Homo sapiens, UniProt Q14671 828-1176, C1007F;R1008H;Q1011K)
# Procedure, shortened: as §1
# [6] = molecular target: PUM1 PUF domain R7-RGF (Homo sapiens, UniProt Q14671 828-1176, S1079R;N1080G;E1083F)
# Procedure, shortened: as §1
# [7] = molecular target: PUM1 PUF domain R3-SNR (Homo sapiens, UniProt Q14671 828-1176, C935S;R936N;Q939R)
# Procedure, shortened: as §1
# [8] = molecular target: PUM1 PUF domain R3-LSC (Homo sapiens, UniProt Q14671 828-1176, C935L;R936S;Q939C)
# Procedure, shortened: as §1
# [9] = molecular target: PUM1 PUF domain R3-MSR (Homo sapiens, UniProt Q14671 828-1176, C935M;R936S;Q939R)
# Procedure, shortened: as §1
# [10] = molecular target: PUM1 PUF domain R8-KYK (Homo sapiens, UniProt Q14671 828-1176, N1122K;Q1126K)
# Procedure, shortened: as §1
# [11] = molecular target: PUM1 PUF domain R8-GHR (Homo sapiens, UniProt Q14671 828-1176, N1122G;Y1123H;Q1126R)
# Procedure, shortened: as §1
# [12] = molecular target: PUM1 PUF domain R8-RYW (Homo sapiens, UniProt Q14671 828-1176, N1122R;Q1126W)
# Procedure, shortened: as §1
# [13] = molecular target: PUM1 PUF domain R4-MHW (Homo sapiens, UniProt Q14671 828-1176, N971M;Q975W)
# Procedure, shortened: as §1
# [14] = molecular target: PUM1 PUF domain R4-WAA (Homo sapiens, UniProt Q14671 828-1176, N971W;H972A;Q975A)
# Procedure, shortened: as §1
# [15] = molecular target: PUM1 PUF domain R1-KLC (Homo sapiens, UniProt Q14671 828-1176, S863K;R864L;Q867C)
# Procedure, shortened: as §1
# [16] = molecular target: PUM1 PUF domain R5-PRS (Homo sapiens, UniProt Q14671 828-1176, C1007P;Q1011S)
# Procedure, shortened: as §1
# [17] = molecular target: PUM1 PUF domain R4-DRC (Homo sapiens, UniProt Q14671 828-1176, N971D;H972R;Q975C)
# Procedure, shortened: as §1
# [18] = molecular target: T1, PUM1 PUF domain R6-VFI (Homo sapiens, UniProt Q14671 828-1176, N1043V;Y1044F;Q1047I)
# T1 sequence: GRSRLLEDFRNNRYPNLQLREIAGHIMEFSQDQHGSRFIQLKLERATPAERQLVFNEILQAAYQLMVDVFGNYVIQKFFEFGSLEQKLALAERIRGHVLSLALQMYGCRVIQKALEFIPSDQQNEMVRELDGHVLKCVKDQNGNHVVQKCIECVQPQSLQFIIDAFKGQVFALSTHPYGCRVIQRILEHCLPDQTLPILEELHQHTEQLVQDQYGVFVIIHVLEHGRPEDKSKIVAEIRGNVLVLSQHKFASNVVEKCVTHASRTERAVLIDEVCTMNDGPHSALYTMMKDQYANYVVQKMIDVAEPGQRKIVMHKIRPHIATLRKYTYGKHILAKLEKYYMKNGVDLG
# Procedure, shortened: as §1
# [19] = molecular target: PUM1 PUF domain R5-KWA (Homo sapiens, UniProt Q14671 828-1176, C1007K;R1008W;Q1011A)
# Procedure, shortened: as §1
# [20] = molecular target: PUM1 PUF domain R5-KHH (Homo sapiens, UniProt Q14671 828-1176, C1007K;R1008H;Q1011H)
# Procedure, shortened: as §1
sequence,measurement,setting,value
GGCUAGAACUAGUGGAUCCCCCGGCGCCCGGCGGCUCGAGCCCGGGUAAGUCUAAAUAGUCUGCAUGCCGCCGGGCGCCAUGCCUGCAGGUCGACUCUAGAAAACAUG,binding signal,[1],3.14 log2 enrichment (interaction score)
GGCUAGAACUAGUGGAUCCCCCGGCGCCCGGCGGCUCGAGCCCGGGUAAGUGUUAAUAGUCUGCAUGCCGCCGGGCGCCAUGCCUGCAGGUCGACUCUAGAAAACAUG,binding signal,[2],2.86 log2 enrichment (interaction score)
same,binding signal,[3],5.51 log2 enrichment (interaction score)
same,binding signal,[4],3.35 log2 enrichment (interaction score)
same,binding signal,[5],4.76 log2 enrichment (interaction score)
GGCUAGAACUAGUGGAUCCCCCGGCGCCCGGCGGCUCGAGCCCGGGUAAGUUUAAAUAGUCUGCAUGCCGCCGGGCGCCAUGCCUGCAGGUCGACUCUAGAAAACAUG,binding signal,[6],3.87 log2 enrichment (interaction score)
GGCUAGAACUAGUGGAUCCCCCGGCGCCCGGCGGCUCGAGCCCGGGUAAGUGUCAAUAGUCUGCAUGCCGCCGGGCGCCAUGCCUGCAGGUCGACUCUAGAAAACAUG,binding signal,[4],3.47 log2 enrichment (interaction score)
GGCUAGAACUAGUGGAUCCCCCGGCGCCCGGCGGCUCGAGCCCGGGUAAGUGUAAUUAGUCUGCAUGCCGCCGGGCGCCAUGCCUGCAGGUCGACUCUAGAAAACAUG,binding signal,[7],3.93 log2 enrichment (interaction score)
same,binding signal,[8],2.84 log2 enrichment (interaction score)
same,binding signal,[9],2.82 log2 enrichment (interaction score)
GGCUAGAACUAGUGGAUCCCCCGGCGCCCGGCGGCUCGAGCCCGGGUAAGCGUAAAUAGUCUGCAUGCCGCCGGGCGCCAUGCCUGCAGGUCGACUCUAGAAAACAUG,binding signal,[10],3.86 log2 enrichment (interaction score)
same,binding signal,[11],3.27 log2 enrichment (interaction score)
same,binding signal,[12],5.69 log2 enrichment (interaction score)
GGCUAGAACUAGUGGAUCCCCCGGCGCCCGGCGGCUCGAGCCCGGGUAAGUGUAUAUAGUCUGCAUGCCGCCGGGCGCCAUGCCUGCAGGUCGACUCUAGAAAACAUG,binding signal,[13],3.93 log2 enrichment (interaction score)
same,binding signal,[14],4.4 log2 enrichment (interaction score)
GGCUAGAACUAGUGGAUCCCCCGGCGCCCGGCGGCUCGAGCCCGGGUAAGUGUAAAUUGUCUGCAUGCCGCCGGGCGCCAUGCCUGCAGGUCGACUCUAGAAAACAUG,binding signal,[15],5.07 log2 enrichment (interaction score)
GGCUAGAACUAGUGGAUCCCCCGGCGCCCGGCGGCUCGAGCCCGGGUAAGUGUAAGUAGUCUGCAUGCCGCCGGGCGCCAUGCCUGCAGGUCGACUCUAGAAAACAUG,binding signal,[7],0.8 log2 enrichment (interaction score)
same,binding signal,[9],3.44 log2 enrichment (interaction score)
GGCUAGAACUAGUGGAUCCCCCGGCGCCCGGCGGCUCGAGCCCGGGUAAGUGUAAAUAGUCUGCAUGCCGCCGGGCGCCAUGCCUGCAGGUCGACUCUAGAAAACAUG,binding signal,[10],2.92 log2 enrichment (interaction score)
same,binding signal,[16],4.36 log2 enrichment (interaction score)
same,binding signal,[11],1.48 log2 enrichment (interaction score)
same,binding signal,[12],4.31 log2 enrichment (interaction score)
same,binding signal,[3],5.13 log2 enrichment (interaction score)
same,binding signal,[4],1.07 log2 enrichment (interaction score)
same,binding signal,[17],5.15 log2 enrichment (interaction score)
same,binding signal,[18],3.71 log2 enrichment (interaction score)
same,binding signal,[14],1.39 log2 enrichment (interaction score)
GGCUAGAACUAGUGGAUCCCCCGGCGCCCGGCGGCUCGAGCCCGGGUAAGUGUGAAUAGUCUGCAUGCCGCCGGGCGCCAUGCCUGCAGGUCGACUCUAGAAAACAUG,binding signal,[16],1.55 log2 enrichment (interaction score)
same,binding signal,[19],2.43 log2 enrichment (interaction score)
same,binding signal,[2],4.74 log2 enrichment (interaction score)
same,binding signal,[5],3.51 log2 enrichment (interaction score)
same,binding signal,[20],2.08 log2 enrichment (interaction score)

# — paper PMC8384837, “Expanding the binding specificity for RNA recognition by a PUF domain”
